In PubChem BioAssay (NCATS) one finds Potency and activity change, negative = cytotoxic data, which are given here for 23 molecules.

Inconclusive results are not listed. Values without a mark were called inactive. Calls of active or inactive are those of the source. The call rests on the fitted dose curve; in most records, active means well fitted curve in the direction sought with a large enough effect; inconclusive means small, poorly fitted or top-dose-only effect, or another doubt; inactive means no such curve, though single readings can be large; an effect the other way counts as inactive or inconclusive.

Assay [1] is described as follows: qHTS of pediatric cancer cell lines to identify multiple opportunities for drug repurposing: Primary screen for Saos-2 cells (AID 1347097). Further: nearly all actives have a fitted effect of over 40% in size. Further: potency means the concentration at half of the fitted maximal effect. On activity change, negative = cytotoxic: on the % scale 0 is the no-effect control and ±100 the full control effect. The gist of the method:
(§1)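 CRCs from 8- or 11-point titrations (lowest final 0.59 nM NPC, 0.78 nM MIPE). Cell viability: CellTiter-Glo after 48 h incubation, 15 min room-temperature development, luminescence imaging.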

Assay [2] can be described thus: qHTS of pediatric cancer cell lines to identify multiple opportunities for drug repurposing: Primary screen for LAN-5 cells (AID 1347100). Further: potency means the concentration at half of the fitted maximal effect.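 On activity change, negative = cytotoxic: plate controls were DMSO neutral control for no effect and bortezomib positive control for full effect.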 The method, boiled down: (§2)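 Cells (500-1,000/well) in growth media were settled 5 h at 37 degrees C, then given compounds for 48 h. Viability was read as CellTiter-Glo luminescence. Primary runs used MIPE at 11 points (0.78 nM-46 µM) and NPC at 8 points (0.59 nM-46 µM); follow-ups used 11 points.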
(In qHTS, concentration-response curves come from the screen itself.)

Assay [3] can be described thus: qHTS of pediatric cancer cell lines to identify multiple opportunities for drug repurposing: Primary screen for BT-12 cells (AID 1347101). Further: nearly all actives have a fitted effect of over 25% in size. Further: potency means the concentration at half of the fitted maximal effect.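 On activity change, negative = cytotoxic: plate controls were DMSO for no effect and bortezomib positive control for full effect.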 The method, boiled down: (§3)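 Cells (500-1,000/well) rested 5 h, then received compounds for 48 h; metabolically active cells were measured by CellTiter-Glo luminescence. Final concentrations spanned up to 46 µM (MIPE, 11-point) or 0.59 nM-46 µM (NPC, 8-point) in primary screens, 11-point in follow-ups.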

Assay [4] can be described thus: qHTS of pediatric cancer cell lines to identify multiple opportunities for drug repurposing: Primary screen for Rh18 cells (AID 1347102). Further: nearly all actives have a fitted effect of over 65% in size. Further: potency means the concentration at half of the fitted maximal effect. On activity change, negative = cytotoxic: on the % scale 0 is the no-effect control and ±100 the full control effect. The gist of the method:
as §2

A short description of assay [5]: qHTS of pediatric cancer cell lines to identify multiple opportunities for drug repurposing: Primary screen for RD cells (AID 1347104). Further: nearly all actives have a fitted effect of over 55% in size. Further: potency means the concentration at half of the fitted maximal effect.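 On activity change, negative = cytotoxic: plate controls were DMSO for no effect and bortezomib for full effect.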 The gist of the method: as §1
The nature of assay [6]: qHTS of pediatric cancer cell lines to identify multiple opportunities for drug repurposing: Primary screen for MG 63 (6-TG R) cells (AID 1347105). Further: nearly all actives have a fitted effect of over 50% in size. Further: potency means the concentration at half of the fitted maximal effect. On activity change, negative = cytotoxic: on the % scale 0 is the no-effect control and ±100 the full control effect. The gist of the method: as §1
Assay [7] in a line: qHTS of pediatric cancer cell lines to identify multiple opportunities for drug repurposing: Primary screen for control Hh wild type fibroblast cells (AID 1347106).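 Further: series mostly up to about 46 µM; on the % scale 0 is the no-effect control and ±100 the full control effect; a drop in luminescence marks cytotoxicity and a rise apparent proliferation; nearly all actives have a fitted effect of over 55% in size.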 The gist of the method: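 Viability after 48 h compound treatment at 37C, 500-1,000 cells/well, read as ATP luminescence with CellTiter-Glo. Primary screens used 11-point (MIPE, 0.78 nM-46 µM) or 8-point (NPC, 0.59 nM-46 µM) final concentrations; follow-up screens used 11-point dilutions.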

A short description of assay [8]: qHTS of pediatric cancer cell lines to identify multiple opportunities for drug repurposing: Primary screen for NB1643 cells (AID 1347099). Further: nearly all actives have a fitted effect of over 50% in size. Further: potency means the concentration at half of the fitted maximal effect.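 On activity change, negative = cytotoxic: plate controls were DMSO neutral control for no effect and bortezomib positive control for full effect.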 The gist of the method: as §1
A short description of assay [9]: qHTS of pediatric cancer cell lines to identify multiple opportunities for drug repurposing: Primary screen for OHS-50 cells (AID 1347103). Further: nearly all actives have a fitted effect of over 40% in size. Further: potency means the concentration at half of the fitted maximal effect.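 On activity change, negative = cytotoxic: plate controls were DMSO neutral control for no effect and bortezomib positive control for full effect.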 The gist of the method: as §3
Assay [10] is described as follows: qHTS of pediatric cancer cell lines to identify multiple opportunities for drug repurposing: Primary screen for SK-N-SH cells (AID 1347098). Further: nearly all actives have a fitted effect of over 65% in size. Further: potency means the concentration at half of the fitted maximal effect.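 On activity change, negative = cytotoxic: DMSO served as neutral control and bortezomib at 2.3 µM as positive control; on the % scale 0 is the no-effect control and ±100 the full control effect.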 The method, boiled down:
as §3

For `Cc1ccc2c(c1)c1c(n2CCc2ccc(C)nc2)CCN(C)C1`, the Potency entry in assay [1], in [2], in assay [3], in assay [4], in [5] and in assay [6] was “inactive” each time. In [7], the Potency entry was “inactive”.

Regarding `COc1ccc2nc3cc(Cl)ccc3c(Nc3cc(CN4CCCC4)c(O)c(CN4CCCC4)c3)c2n1`, the Potency entry in assay [1], in assay [8] and in assay [6] was “inactive” throughout.

As for `OCCn1cc(-c2ccc3c(c2)CCC3=NO)c(-c2ccncc2)n1`, the Potency entry in [1], in assay [2], in assay [9] and in assay [6] was “inactive” each time. Besides, the Potency in assay [8] is 11.8 µM (active).

Consider `N#Cc1ccc(Oc2ccc3c(c2)COB3O)cc1`, for which the Potency result in assay [1], in assay [4], in [6] and in assay [7] was “inactive” throughout.

For `COc1ccc(-c2ccc3ncc4c(c3c2)n(-c2ccc(N3CCNCC3)c(C(F)(F)F)c2)c(=O)n4C)cn1`, the Potency was 0.0857 µM (active) in assay [10]; 0.264 µM (active) in [8]; 0.166 µM (active) in [2]; 15.3 µM (active) in assay [3]; 0.0418 µM (active) in [4]; 0.0054 µM (active) in assay [9]. For the same molecule, the Potency in [5] was 743 nM (active); in [6] it was 0.0047 µM (active).

Take `COc1ccc2cc1Oc1ccc(cc1)C[C@H]1c3cc(c(OC)cc3CCN1C)Oc1c(OC)c(OC)cc3c1[C@H](C2)N(C)CC3`: the Potency in [1] was 29.6 µM (active); in assay [3] it was 7.69 µM (active); in assay [9] it was 17.2 µM (active). Moreover, the Potency result in [4] and in assay [7] was “inactive” each time.

Turning to `COC(=O)N1CCN(Cc2cccc(NC(=O)Nc3ccc(C)nc3)c2F)CC1`, the Potency entry in assay [1], in [2], in assay [4], in assay [6] and in assay [7] was “inactive” in each case.

On to `CNC1[C@H](O)C(O[C@@H]2C(O)C(O[C@H]3O[C@H]([C@@H](C)NC)CC[C@H]3N)[C@@H](N)C[C@H]2N)OC[C@]1(C)O` (stereo partly specified), for which the Potency result in assay [10], in assay [8], in assay [2], in [3], in [4] and in assay [9] was “inactive” each time. In addition, the Potency entry in assay [5] and in [7] was “inactive” throughout.

Turning to `CC=C(C(=CC)c1ccc(O)cc1)c1ccc(O)cc1`, the Potency in [1] was 18.7 µM (active); in assay [9], 27.3 µM (active); in [6], 18.7 µM (active). The Potency result in assay [4] and in assay [7] was “inactive” each time.

Take `COc1cc2c(cc1OC)CC(=O)N(CCCN(C)C[C@H]1Cc3cc(OC)c(OC)cc31)CC2`: the Potency entry in assay [1], in assay [2], in assay [6] and in [7] was “inactive” throughout.

`CN[C@H]1[C@@H](O[C@@H]2[C@H](O[C@@H]3[C@@H](O)[C@@H](O)[C@@H](N=C(N)N)[C@@H](O)[C@@H]3N=C(N)N)O[C@H](C)[C@@]2(O)C=O)O[C@@H](CO)[C@@H](O)[C@H]1O`: the activity change, negative = cytotoxic was 18.9% [at 11.4 µM] in assay [10]; 3.56% [at 9.22 µM] in [8]; -3.6% [at 9.22 µM] in [2]; -1.02% [at 11.5 µM] in [3]; 1.83% [at 9.22 µM] in [4]; 1.46% [at 9.22 µM] in assay [5]. Besides, the activity change, negative = cytotoxic in assay [6] is -18.1% [at 9.22 µM].

Turning to `COc1cc(F)c(C(C)C)cc1-c1ccc(C(F)(F)F)cc1CN1C(=O)O[C@H](c2cc(C(F)(F)F)cc(C(F)(F)F)c2)[C@@H]1C`, the Potency entry in assay [1], in assay [4], in assay [6] and in [7] was “inactive” in each case. Also, the Potency in assay [2] is 18.7 µM (active).

On to `O=C(Nc1ccc(OC(F)(F)F)cc1)c1sccc1NCc1ccnc2ccccc12`, for which the Potency in [1] was 18.7 µM (active). Further, the Potency result in assay [4], in assay [6] and in assay [7] was “inactive” throughout.

`C=C[C@@H]1CN2CCC1C[C@@H]2C(O)c1ccnc2ccc(OC)cc12` (stereo partly specified): the Potency result in assay [10], in assay [8], in assay [2], in assay [3], in [4] and in assay [9] was “inactive” in each case. Moreover, the Potency result in [6] was “inactive”.

Turning to `COc1cc(CNC(=O)CCCCC=CC(C)C)ccc1O`, the Potency entry in [1], in [3], in assay [4], in assay [5], in [6] and in [7] was “inactive” in each case.

As to `O=c1[nH]nc(OCCCc2ccc(Cl)cc2)c(NCc2cccnc2)c1Br`, in assay [10], the Potency result is “inactive”. In addition, the Potency is 23.5 µM (active) in [8]; 18.7 µM (active) in [2]; 27.3 µM (active) in assay [3]; 23.5 µM (active) in assay [4]; 19.3 µM (active) in [9]; 18.7 µM (active) in [6].

For `C[C@H]1COC2=C1C(=O)C(=O)c1c2ccc2c1CCCC2(C)C`, in assay [1], the Potency is 5.9 µM (active). Besides, the Potency result in assay [2], in [4], in assay [9], in assay [5] and in assay [6] was “inactive” each time.

Turning to `Cc1cnc(CNC(=O)c2c(=O)c3ccc(N4CCCN(C)CC4)nc3n3c2sc2ccccc23)cn1`, the Potency result in assay [1], in [5] and in assay [7] was “inactive” each time.

Take `Cc1ccc(S(=O)(=O)Nc2nc3ccccc3nc2Nc2ccc3nsnc3c2)cc1`: the Potency in [1] was 0.0457 µM (active); in assay [2], 0.0323 µM (active); in assay [3], 0.0668 µM (active); in assay [5] it was 51.2 nM (active). In addition, the Potency result in assay [7] is “inactive”.

Turning to `Clc1ccc(C2(c3ccc(-c4cn[nH]c4)cc3)CCNCC2)cc1`, the Potency was 4.18 µM (active) in assay [1], 26400 nM (active) in [5] and 5.9 µM (active) in assay [6]. For the same molecule, the Potency result in [3] and in assay [7] was “inactive” throughout.

Turning to `Cn1cc(-c2ccc3nnc(Sc4ccc5ncccc5c4)n3n2)cn1`, the Potency result in assay [10], in assay [8], in assay [2], in assay [3], in assay [4] and in [9] was “inactive” each time. For the same molecule, the Potency entry in assay [7] was “inactive”.

For the molecule `CC1C(=O)OC2C(O)C34C5CC(C(C)(C)C)C36C(OC(=O)C6O)OC4(C(=O)O5)C12O` (stereo unspecified), the Potency result in assay [1], in [4], in assay [9], in assay [6] and in assay [7] was “inactive” in each case. Besides, in assay [2], the Potency was 20.9 µM (active).

As to `CC1=C(CC(=O)O)c2cc(F)ccc2C1=Cc1ccc(S(C)=O)cc1` (stereo unspecified), the Potency was 19.2 µM (active) in [10], 7.43 µM (active) in assay [8] and 26.4 µM (active) in [2]. Moreover, the Potency result in assay [3] is “inactive”.
